A selection: hits, their analogues and other compounds. The true share with any hit is near 1.5%.
RECQ1 inh: inhibitors of human RECQ1 DNA helicase. Potency, µM (top dose mostly 57.3 µM), inactives show at the highest dose activity, negative = inhibition, actives largely listed as inhibitors. AID 2549. 0.54% of 240,000 active. RECQ1 DNA unwinding, red fluorescence kinetic read;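 further: potency means the concentration at half of the fitted maximal effect; plate controls were vehicle for no effect and no enzyme for full effect; nearly all actives have a fitted effect of over 30% in size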
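RECQ1T1 50 nM; forked duplex (20 bp + 30-nt ss tails) 200 nM, ATP 2 mM final; pH 8.0, 2 mM MgCl2, 2.5 ug/ml poly(dI-dC); 15 min compound preincubation; discontinuous kinetic read over 2 h at RT.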
GCN5L2 inh: blocks human GCN5L2 histone acetyltransferase; 0.21% of 390,000 active; GCN5L2 HAT assay, ThioGlo1 CoA-SH fluorescence; Potency, µM (series often up to 58.9 µM), for inactives: at the highest dose activity change, negative = inhibition, most hits filed as inhibitors; further: potency means the concentration at half of the fitted maximal effect
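qHTS, 1536-well. 20nM enzyme, pH 7.5 HEPES/EDTA/Tween-20 buffer; 15 min compound preinc., RT. Start: 75uM H3(1-25), 70uM AcCoA, 50uM ThioGlo1. Read Ex340/Em540 at t=0 (autofluorescence flag) and t=20 min.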
FEN1 inh: blocks human flap endonuclease 1; P39748; Recombinant FEN1 flap cleavage, fluorescence, 15 min; Potency, µM (top dose mostly 114 µM), for the others: top-dose activity change, negative = inhibition, hits mostly inhibitors; 0.35% of 390,000 active; AID 588795; further: potency means the concentration at half of the fitted maximal effect; nearly all actives have a fitted effect of over 65% in size
Target sequence (P39748 whole entry, looked up): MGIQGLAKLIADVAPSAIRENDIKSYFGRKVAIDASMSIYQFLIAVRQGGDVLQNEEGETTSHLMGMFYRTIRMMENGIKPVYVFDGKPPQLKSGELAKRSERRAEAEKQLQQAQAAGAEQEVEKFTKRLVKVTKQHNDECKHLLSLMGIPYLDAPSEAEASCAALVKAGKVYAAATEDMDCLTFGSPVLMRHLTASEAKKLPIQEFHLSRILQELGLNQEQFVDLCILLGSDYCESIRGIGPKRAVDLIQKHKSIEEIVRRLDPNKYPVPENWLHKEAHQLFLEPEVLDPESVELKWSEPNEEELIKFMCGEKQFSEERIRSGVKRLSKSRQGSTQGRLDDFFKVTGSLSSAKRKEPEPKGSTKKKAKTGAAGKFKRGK
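FEN1 at 10 nM preincubated with compounds 15 min at room temperature, then flap DNA substrate added at 50 nM final. Signal read at 0 and 15 min; concentration-response fitted with four-parameter Hill equation.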
APEX1 inh: inhibitors of human APE1 endonuclease. Potency, µM (titrated, usually from 65.8 µM), without a hit: at the top dose activity change, negative = inhibition, actives largely listed as inhibitors. AID 2517. recombinant APE1, TAMRA/BHQ-2 abasic DNA cleavage fluorescence. 0.35% of 350,000 active. P27695;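 further: potency means the concentration at half of the fitted maximal effect; plate controls were vehicle for no effect and reference inhibitor for full effect; nearly all actives have a fitted effect of over 55% in size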
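Kinetic fluorescence read (525 ex/598 em nm, three reads 60 s apart) of AP-site incision; signal = third minus first read. Enzyme 0.75 nM, dual-labelled THF duplex 50 nM, compound preincubation 15 min RT.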
PI5P4Ka inh: PI5P4K alpha (human) kinase inhibition. 1.2% of 330,000 active. max response, %. PI5P4Kalpha enzyme, ADP-Glo luminescence, 60 min; active compounds read low; active means max response of -50% or lower; inconclusive means between -30% and -50%; inactive means -30% or higher; further: value at the top dose of about 77 µM
Target sequence (P48426 whole entry, looked up): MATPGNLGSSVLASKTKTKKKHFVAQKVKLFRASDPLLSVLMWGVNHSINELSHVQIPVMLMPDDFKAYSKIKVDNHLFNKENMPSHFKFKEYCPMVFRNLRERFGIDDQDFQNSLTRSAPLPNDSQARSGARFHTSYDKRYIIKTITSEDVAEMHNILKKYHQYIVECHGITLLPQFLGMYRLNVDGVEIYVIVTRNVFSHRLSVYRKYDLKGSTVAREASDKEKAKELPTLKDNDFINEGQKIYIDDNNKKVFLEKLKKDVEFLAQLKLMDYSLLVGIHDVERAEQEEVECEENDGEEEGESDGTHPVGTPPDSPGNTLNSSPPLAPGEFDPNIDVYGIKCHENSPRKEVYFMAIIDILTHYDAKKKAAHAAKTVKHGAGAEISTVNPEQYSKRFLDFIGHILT
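Controls without substrate or without enzyme flank wells where PI5P4Kalpha converts substrate using 5 microM ATP (final). Incubation lasts 60 minutes at room temperature; ADP formed is read by ADP-Glo luminescence.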
BLM helicase inh: Bloom syndrome helicase (human) inhibition | P54132 | recombinant BLM DNA unwinding, fluorescence dequenching | 0.2% of 350,000 active | Potency, µM (series often up to 56.1 µM), inactives show at the highest dose activity change, negative = inhibition, most hits filed as inhibitors | AID 2528;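 further: potency means the concentration at half of the fitted maximal effect; plate controls were vehicle for no effect and no enzyme for full effect; nearly all actives have a fitted effect of over 35% in size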
ADP-Glo counter: interferes with ADP-Glo detection without enzyme present; shares compounds with PI5P4Ka inh; 1,100 tested, under 10 active; Potency, µM (top dose mostly 76.9 µM), inactives show top-dose activity change, negative = inhibition, actives largely listed as inhibitors; ADP-Glo detection counter-screen, luciferase luminescence, no enzyme; AID 743285
* hit, by the source's call; i = inactive; ? = inconclusive; · = not tested or not shown; [ ] = remark or other dose. Unless noted, the call rests on the fitted dose curve; in most records, active means well fitted curve in the direction sought with a large enough effect; inconclusive means small, poorly fitted or top-dose-only effect, or another doubt; inactive means no such curve, though single readings can be large; an effect the other way counts as inactive or inconclusive. Unless noted, on the % scale 0 is the no-effect control and ±100 the full control effect.

SMILES | RECQ1 inh | GCN5L2 inh | FEN1 inh | APEX1 inh | PI5P4Ka inh | BLM helicase inh | ADP-Glo counter
COc1ccc(NC(C)=O)cc1NC(=O)CSc1nc2ncccc2[nH]1 | -3% | -8% | -9% | 4% | -55* | 0% | 3%
O=C(CSc1nc2ccc(Cl)cc2[nH]1)N1CCN(C(=O)c2ccco2)CC1 | -13% | -17% | -2% | -2% | -65* | -13% | -6%
C=CC(=O)NCC1OCCc2ccccc21 (stereo not drawn) | i | -6% | 8% | 0% | 0 | -2% | ·
Cc1ccccc1NC(=O)c1nc(S(=O)(=O)Cc2ccccc2F)ncc1Cl | · | · | -16% | · | · | · | ·
CCCCNC(=O)NS(=O)(=O)c1ccc(CO)cc1 | -8% | 4% | · | -1% | · | 3% | ·
C1=C(c2ccc(-c3ccccc3)cc2)Nc2ncnn2C1c1ccco1 (stereo not drawn) | -5% | ? | -3% | -5% | -56* | -8% | -11%
N#Cc1c(SCC(=O)Nc2nccs2)sc2c(O)cc(=O)[nH]c12 | · | ? | 45µM* | 12% | -94* | -30% | 7%
Cc1ccc(NC2=C([N+](=O)[O-])CS(=O)(=O)C2)cc1 | -5% | -9%[0.501 µM] | -8% | -4% | · | -1% | ·
N#Cc1c(SCC(=O)Nc2nc3ccccc3s2)sc2c(O)cc(=O)[nH]c12 | · | ? | 18µM* | -66% | -78* | · | -3%
NS(=O)(=O)c1cccc(C(=O)NC2CCSc3ccccc32)c1 (stereo not drawn) | · | 1% | 0% | 48% | -3 | -4% | ·
O=C(N[C@@H](Cc1ccccc1)C(=O)OCc1ccccc1)c1nc[nH]c1C(=O)NC(c1ccccc1)c1ccccc1 | -23% | -18% | 8% | -1% | 7 | -8% | -2%
CCOc1cccc(NC(=O)CSc2sc3c(O)cc(=O)[nH]c3c2C#N)c1 | · | -5% | -14% | 35% | -60* | -3% | 1%
CCCCn1c(=O)[nH]c(=O)c2c1nc(-c1ccc(-c3ccccc3Br)o1)n2CC | -3% | -9% | -14% | -3% | -53* | -3% | -1%
CC(=O)Nc1cccc2cc(O)ccc12 | · | · | -16% | · | -63* | · | 3%
O=C(NCc1ccco1)C1Cc2c(-c3cccc(F)c3)ccnc2O1 (stereo not drawn) | · | · | · | · | -65* | · | -4%
Cc1ccc(C(=O)N/N=C/c2ccc([N+](=O)[O-])s2)cc1 | -5% | -10% | -5% | ? | -19 | -18% | ·
Cc1nn2cc(-c3ccccc3)nc2[nH]c1=O | i | ? | 0% | 0% | -5 | 6% | ·
C[C@@H]1CC2C3CCC4=CC(=O)C=CC4(C)[C@@]3(F)[C@@H](O)CC2(C)[C@@]1(O)C(=O)CO (stereo partly drawn) | -2% | 0% | · | 0% | · | 1% | ·
COc1ccc(CCNC(=O)CSc2ccsc2[N+](=O)[O-])cc1OC | -11% | -5% | -12% | -3% | -19 | -9% | ·
CC(C)(C)OC(=O)NCCOCCOCCOc1ccc(-c2no[n+]([O-])c2C#N)cc1 | · | · | · | -2% | · | · | ·
Brc1cccc(C2Nc3cccc4cccc(c34)N2)c1 | · | 0% | -6% | -2% | -22 | -4% | ·
O=C(NNC(=S)NC(=O)c1ccccc1[N+](=O)[O-])c1ccccc1 | -5% | -3% | -5% | -1% | 3 | 1% | ·
CC(C)(C)NC(=O)C(c1ccccc1F)n1c(=O)c(-c2ccco2)nc2ccccc21 (stereo not drawn) | · | · | · | · | -24 | · | ·
Cc1ccc(C)c(S(=O)(=O)c2nnn3c2nc(NCc2ccc4c(c2)OCO4)c2sccc23)c1 | · | -10% | 13% | · | · | -7% | ·
O=C(NC1CCCCC1)C(c1cccc2ccccc12)n1c(=O)c(-c2cc3ccccc3[nH]2)nc2ccccc21 (stereo not drawn) | · | · | · | · | 5 | · | ·
SMILES | RECQ1 inh | GCN5L2 inh | FEN1 inh | APEX1 inh | PI5P4Ka inh | BLM helicase inh | ADP-Glo counter
Cc1ccc(-c2no[n+]([O-])c2C#N)cc1 | · | · | · | -5% | · | · | ·
CC(=O)N1CCCc2ccc(NC(=O)c3ccc(C(F)(F)F)cc3)cc21 | · | 14% | 16% | · | · | 0% | ·
CCOC(=O)c1cc(-c2ccc(N)cc2)sc1N | -5% | -29% | 2% | 0% | · | 0% | ·
Cc1cccc2c(C(=O)N3CCN(C(=O)c4ccco4)CC3)cc(-c3cccc(Br)c3)nc12 | -23% | -3% | -9% | 13% | -53* | -23% | 7%
O=C(O)C1Nc2c(Cl)cc(Cl)c(Cl)c2C2C=CCC12 (stereo not drawn) | · | · | 35µM* | · | -76* | · | 0%
O=C(c1ccc(-c2ccc([N+](=O)[O-])cc2)o1)N1CCN(S(=O)(=O)c2cccs2)CC1 | · | -10% | -4% | 23% | -51* | · | -9%
COC(=O)c1ccc2nc(-c3ccco3)c(Cc3ccc(C)cc3)n2c1 | · | · | · | · | -19 | · | ·
Clc1cccc(Cc2c(-c3ccco3)nc3ccc(Br)cn23)c1 | · | · | · | · | -82* | · | -2%
Cc1c(-c2cc(C(=O)O)on2)cnn1C | -3% | -3% | -4% | ? | -51* | 4% | -10%
O=C1Nc2cc(Cl)ccc2Nc2cscc21 | · | · | -16% | 1% | · | · | 2%
COc1ccc2[nH]c(-c3ccc(F)cc3F)cc(=O)c2c1 | i | -14%[88.6 µM] | · | -2% | · | -5%[75.6 µM] | ·
Cc1ccc(NC2Sc3ccccc3NC2=O)cc1 (stereo not drawn) | i | -21% | -2% | 8% | -63* | -3% | -1%
O=C(C[n+]1ccccc1Cl)c1ccc(F)cc1 | · | · | -7% | · | · | · | ·
Cn1c(=O)c2[nH]c(-c3ccc(S(=O)(=O)O)cc3)nc2n(C)c1=O | -7% | -25% | -5% | -4% | -54* | · | -4%
C(=C\c1ccnc2ccccc12)/c1ccc(N2CCN(c3ccc(/C=C/c4ccnc5ccccc45)cc3)CC2)cc1 | · | · | -12% | · | · | · | ·
O=C(CS(=O)(=O)c1cccc2nsnc12)NCc1ccc(Cl)cc1 | · | -20% | 12% | · | · | 3% | ·
Cc1noc2nc(C(=O)O)nc(N3CCCCC3)c12 | · | -3% | -9% | · | · | 1% | ·
Cc1ccc(-c2csc3ncn(CC#N)c(=O)c23)cc1 | i | -15% | -20% | 2% | ? | -17% | ·
COCCNc1nc(NCc2ccccc2OC)c2sccc2n1 | · | · | · | · | 2 | · | ·
CC(C)CNC(=O)COC(=O)C1c2ccccc2Oc2ccccc21 | · | -11% | 1% | -9% | 6 | 1% | ·

Bioassay records from PubChem BioAssay.
